Compound activity from PubChem BioAssay.
Sm TGR inh – qHTS Assay for the Inhibitors of Schistosoma Mansoni Peroxiredoxins | Schistosoma mansoni thioredoxin glutathione reductase (TGR), Q962Y6 | purified TGR, DTNB reduction, TNB absorbance 405 nm | Potency, µM (doses to about 114 µM), usual class: inhibitors | hit rate 3% among 360,000; also: nearly all actives have a fitted effect of over 60% in size
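TGR 20 nM + NADPH 100 uM (dispensed conc.), cpd preinc 15 min RT; start with NADPH (500 uM addition) then DTNB (15 mM addition). Kinetic TNB absorbance, 405 nm filter. Four-parameter Hill fit across titration.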
RE007 growth inh – qHTS Assay for Inhibitors of the HIV-1 protein Vpr; S. pombe RE007 Vpr strain, BacTiter-Glo ATP luminescence, 24 h; Potency, µM (top dose mostly 92.2 µM), most hits filed as inhibitors; hit rate 0.21% among 360,000; AID 651644, 2012; active = well fitted falling curve with a large enough effect; inconclusive = small, poorly fitted or top-dose-only effect; inactive = no such curve, though single readings can be large or run the other way; also: nearly all actives have a fitted effect of over 50% in size
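Fission yeast RE007 carrying one integrated HIV-1 vpr copy, seeded at OD 0.01 in PMG+AL medium with 23 nL pinned compound. Grown 24 h at 30 degrees; viability read by BacTiter-Glo luminescence after 5 min.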
LmPK inhibitor – qHTS Assay for Inhibitors of Leishmania Mexicana Pyruvate Kinase (LmPK) | hit rate 0.37% among 290,000 | Potency, µM (doses to about 57.5 µM), actives largely listed as inhibitors | purified LmPK, Kinase-Glo ATP luminescence, 1 h | Q27686
Target sequence (Q27686 whole entry, looked up): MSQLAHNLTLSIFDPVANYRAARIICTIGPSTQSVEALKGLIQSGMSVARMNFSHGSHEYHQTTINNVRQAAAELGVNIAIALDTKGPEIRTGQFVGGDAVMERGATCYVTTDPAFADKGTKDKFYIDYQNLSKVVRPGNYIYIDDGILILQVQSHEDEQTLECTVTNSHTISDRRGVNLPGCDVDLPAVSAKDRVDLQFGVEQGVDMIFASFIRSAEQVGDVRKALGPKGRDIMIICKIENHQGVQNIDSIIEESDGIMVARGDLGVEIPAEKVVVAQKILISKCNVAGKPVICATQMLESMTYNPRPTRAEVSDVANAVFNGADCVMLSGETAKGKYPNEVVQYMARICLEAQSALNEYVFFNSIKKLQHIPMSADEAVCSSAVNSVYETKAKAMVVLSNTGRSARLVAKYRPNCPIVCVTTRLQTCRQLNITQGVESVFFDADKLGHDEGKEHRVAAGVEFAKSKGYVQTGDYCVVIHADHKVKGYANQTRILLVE
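Kinase-Glo luminescence read after 1 h RT reaction of 0.1 nM LmPK with 0.5 mM PEP and 0.1 mM ADP. Activity scaled between uninhibited and enzyme-free controls.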
SARS PLpro yeast – qHTS of Yeast-based Assay for SARS-CoV PLP; S. cerevisiae expressing SARS-CoV PLpro, growth rescue; Potency, µM (top dose mostly 32.9 µM), usual class: activators; hit rate 0.19% among 330,000; AID 485353, 2010; calls by dose curve; also: nearly all actives have a fitted effect of over 55% in size
NS1 inh – qHTS Assay for Inhibitors of Influenza NS1 Protein Function. Potency, µM (series often up to 46.1 µM). hit rate 0.4% among 270,000; calls by dose curve; also: actives are rising curves; nearly all actives have a fitted effect of over 50% in size
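In this qHTS, NS1 from influenza A is expressed in budding yeast, where it slows growth. Cells are switched from glucose to 2% galactose medium (pH 6.0, -URA), treated with compound, and growth recovery is read at OD600.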
TbPYK inhibitor – qHTS of Trypanosoma Brucei Inhibitors; pyruvate kinase (Trypanosoma brucei), Q57TT1; TbPYK enzyme, Kinase-Glo Plus ATP luminescence, 45 min; Potency, µM (highest dose often 76.8 µM), most hits filed as inhibitors; hit rate 0.12% among 410,000; AID 624173, 2012; also: nearly all actives have a fitted effect of over 50% in size
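T. brucei PYK with substrate was exposed to pin-transferred compounds across a concentration series, then started with 130 uM ADP (final). After 45 min at room temperature, Kinase-Glo Plus luminescence was read, normalized and curve-fitted.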
Numbers stand for hits; – = inactive; ? = inconclusive; · = not tested or not shown; ! = not active in a repeat. A selection: hits, their analogues and other compounds. The true share with any hit is near 3.3%. Unless noted, calls follow the shape of the dose curve; as a rule, active = well fitted curve in the direction sought with a large enough effect; inconclusive = small, poorly fitted or top-dose-only effect, or another doubt; inactive = no such curve, though single readings can be large; an effect the other way counts as inactive or inconclusive.

SMILES	Sm TGR inh	RE007 growth inh	LmPK inhibitor	SARS PLpro yeast	NS1 inh	TbPYK inhibitor
CCN1CCN(C(c2cccc(F)c2)c2c(O)cc(C)n(CCOC)c2=O)CC1 (stereo not drawn)	4µM	·	·	·	·	–
COc1cccc(C2=CC(c3ccc(C)cc3)n3ncnc3N2)c1 (stereo not drawn)	17.8µM	·	–	–	–	·
COc1cc(CC2COC(c3ccc(O)c(OC)c3)C2COC(C)=O)ccc1O (stereo not drawn)	40µM	–	–	–	–	–
O=C(/C=C/N1CCOCC1)c1ccc(-c2ccccc2)cc1	?	–	–	–	–	–
COc1ccc(OC)c(CCNC(=O)c2nn(C)c3c2CSc2ccccc2-3)c1	?	·	·	·	·	–
Cc1ccc(CSc2nc3cccnc3n2Cc2nc(-c3ccccc3F)oc2C)cc1	–	·	·	·	·	–
CC1=C(C(=O)Nc2ccc(Cl)cc2)C(c2cccs2)n2nc(SCc3cccc(C)c3)nc2N1 (stereo not drawn)	–	·	·	·	·	–
Cc1cccc2cc(CN(CC3CCCO3)C(=O)c3ccco3)c(=O)[nH]c12 (stereo not drawn)	35µM	–	–	–	–	–
C/C(=N\NC(=O)c1ccncc1)c1ccc2ccccc2c1O	·	·	·	·	–	·
O=C(CC(Sc1ccc(Br)cc1)C(=O)O)c1ccc(Br)cc1 (stereo not drawn)	0.282µM	·	–	–	–	·
FC(F)(F)c1ccccc1NC(=S)Nc1cccc2cnccc12	35µM	–	–	–	·	–
CCc1cc(=S)n2c([nH]c3ccccc32)c1C#N	1.6µM	–	–	–	·	?
Cc1ccc2nc3cc([N+](=O)[O-])cc([N+](=O)[O-])c3cc2c1	2.5µM	?	–	–	·	–
O=S(=O)(NCC(c1ccco1)N1CCCCC1)c1cccc(C(F)(F)F)c1 (stereo not drawn)	–	–	·	–	·	–
COc1ccc(NC(=S)Nc2cnc3ccccc3c2)c(OC)c1	39.8µM	–	–	–	–	–
Cc1ccc(S(=O)(=O)O[C@@H]2[C@H]([C@@H]3COC(C)(C)O3)O[C@H]3OC(C)(C)O[C@@H]32)cc1	·	·	·	·	–	·
O=C(NCCc1ccc(Cl)cc1)c1ccc2c(c1)N(Cc1cccc(Cl)c1)C(=O)c1ccccc1S2(=O)=O	–	·	·	·	·	–
CN(CC(=O)Nc1ccccc1C(F)(F)F)Cc1c(O)ccc2ccccc12	1µM	–	–	–	–	–
Cn1nnnc1SC1CC(=O)N(c2ccccc2)C1=O (stereo not drawn)	1.6µM	32µM	–	–	–	–
CCOC(=O)c1ccc(N2C(=O)CC(Sc3ncccn3)C2=O)cc1 (stereo not drawn)	39.8µM	–	–	–	–	–
CC(=O)N1N=C(c2ccco2)CC1c1cc2cc(C)ccc2nc1Cl (stereo not drawn)	?	–	–	–	–	–
COc1ccc(CNC(=O)CCS(=O)(=O)c2cc(Br)cc3c2N(C(=O)C2CC2)CC3)cc1	?	·	·	·	·	–
Cc1ccc(C(=O)CCNc2ccc(Br)cc2)o1	?	–	–	·	–	–
N#CCSCC(=O)Nc1ccc(Br)cc1	–	–	–	–	–	–
Cc1cccc(NC(=O)CSc2nnc(-c3ccccc3C)o2)c1	–	–	–	–	–	–
COc1ccccc1C(=O)NC(=O)CSc1nncn1C(C)C	–	–	·	–	·	–
CCN1/C(=C/C=C/C=C/C=C/c2sc3ccccc3[n+]2CC)Sc2ccccc21	39.8µM	–	–	–	–	?
Cc1ccc(-c2cc3nc(-c4ccccc4)cc(N)n3n2)cc1	–	–	–	–	–	–
CC(=O)NC(c1cccs1)c1cc(F)c2cccnc2c1O (stereo not drawn)	50.1µM!	·	·	–	·	–
Cc1ccc(S(=O)(=O)Nc2ccc(=O)n(Cc3ccc(Cl)c(Cl)c3)c2)cc1	39.8µM	–	–	–	–	–
